These results are taken from the supplement of paper PMC8253809.

In this test the test system is HGGX6 (H3.3 G34R paediatric high-grade glioma line). Kind of test: growth inhibition (% activity, log2 RLU normalised to DMSO / staurosporine); higher = more growth inhibition. The following applies: 33 µM. The procedure, abridged: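 The growth-inhibition value comes from CellTiter-Glo luminescence, log2-transformed, normalised per plate to % activity between solvent and positive control wells, and taken as the median over replicates. Treatment of pHGG cell lines and H9-derived neural stem cells with approved drugs was at a single final concentration of about 33 μM, in triplicate, for 7 days at 37 °C, 5% CO2.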
Take `Cc1ccc(NC(=O)c2ccc(CN3CCN(C)CC3)cc2)cc1Nc1nc(-c2cccnc2)cs1`: the growth inhibition stood at 9.96%. Take `CO[C@H]1C(=O)[C@]2(C)[C@@H](OC)C[C@H]3OC[C@@]3(OC(C)=O)[C@H]2[C@H](OC(=O)c2ccccc2)[C@]2(O)C[C@H](OC(=O)[C@H](O)[C@@H](NC(=O)OC(C)(C)C)c3ccccc3)C(C)=C1C2(C)C`: the growth inhibition was 12.9%. Regarding `C#C[C@]1(O)CC[C@H]2[C@@H]3CCc4cc(O)ccc4[C@H]3CC[C@@]21C`, the growth inhibition is 2.48%. In the case of `CN(C)c1ccc(C(=C2C=CC(=[N+](C)C)C=C2)c2ccc(N(C)C)cc2)cc1` it was 48.2%; in that of `CN1CCN(c2c(F)cc3c(=O)c(C(=O)O)cn(CCF)c3c2F)CC1`, -0.149%.

As to `CC(C)(C#N)c1cc(Cn2cncn2)cc(C(C)(C)C#N)c1`, the growth inhibition came out at 1.21%. In the case of `CNC(=O)c1ccccc1Sc1ccc2c(/C=C/c3ccccn3)n[nH]c2c1` it was 20.3%. Regarding `Cc1ccccc1C(=O)Nc1ccc(C(=O)N2CCCC(O)c3cc(Cl)ccc32)c(C)c1` (centres undefined), the growth inhibition was determined as 2.91%. Regarding `O=C(O)c1cc(=O)c2ccccc2o1`, the growth inhibition is -1.13%. In the case of `CC[C@H](C)C(=O)O[C@H]1C[C@H](O)C=C2C=C[C@H](C)[C@H](CC[C@@H](O)C[C@@H](O)CC(=O)O)[C@H]21` it was 5.23%; in that of `Cc1ccccc1C(OCCN(C)C)c1ccccc1` (centres undefined), 1.66%. Take `CC(C)(Oc1ccc(Cl)cc1)C(=O)O`: the growth inhibition is -2.21%. Consider `C#C[C@]1(OC(C)=O)CC[C@H]2[C@@H]3CCC4=C[C@@H](OC(C)=O)CC[C@@H]4[C@H]3CC[C@@]21C`, for which the growth inhibition is 0.0724%. `CN1[C@@H]2CC[C@H]1CC(OC(=O)c1c[nH]c3ccccc13)C2` (some centres undefined): the growth inhibition is 1.59%.
